According to PubChem BioAssay AID1851 (National Center for Advancing Translational Sciences (NCATS), 2009):
Hit rate of the full screen: of about 16,000 compounds, about 5,800 (36%) were called active. About 23% were inconclusive and are not listed. The call rests on the fitted dose curve; in most records, active means well fitted curve in the direction sought with a large enough effect; inconclusive means small, poorly fitted or top-dose-only effect, or effect the other way; inactive means no such curve, though single readings can be large or run the other way. The list shows a part of the results.

biological target: Cytochrome P450 2C19 (Homo sapiens) (UniProt P33261); test: Cytochrome panel assay with activity outcomes; conditions: recombinant CYP, pro-luciferin dealkylation, luminescence, p450-cyp2c19; series mostly up to 57.1 µM; activity, negative = inhibition: at the top concentration
On the % scale 0 is the no-effect control and ±100 the full control effect.

Sequence of Cytochrome P450 2C19 (Homo sapiens) (P33261 whole entry, looked up): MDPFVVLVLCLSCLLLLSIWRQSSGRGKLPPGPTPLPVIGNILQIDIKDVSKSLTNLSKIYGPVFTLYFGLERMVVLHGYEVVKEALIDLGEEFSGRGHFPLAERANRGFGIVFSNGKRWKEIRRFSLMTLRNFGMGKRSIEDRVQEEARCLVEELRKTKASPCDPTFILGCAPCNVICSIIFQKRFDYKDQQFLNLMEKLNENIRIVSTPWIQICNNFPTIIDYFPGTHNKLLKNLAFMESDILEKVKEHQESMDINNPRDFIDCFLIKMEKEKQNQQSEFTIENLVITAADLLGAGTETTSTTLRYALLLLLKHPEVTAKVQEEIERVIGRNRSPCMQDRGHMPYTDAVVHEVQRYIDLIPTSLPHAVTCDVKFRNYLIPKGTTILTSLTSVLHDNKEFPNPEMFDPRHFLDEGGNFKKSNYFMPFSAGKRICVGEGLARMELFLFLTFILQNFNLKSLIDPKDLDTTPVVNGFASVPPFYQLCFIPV

SMILES | AC50 | activity, negative = inhibition
COc1cc(OC)cc(C(=O)Nc2ccccc2C(=O)N2CCCC2)c1 | 28.2 µM (active) | 
CC(C)(C)[Si](C)(C)c1c2c(nc3ccc(OCc4ccccc4)cc13)-c1cccc(=O)n1C2 | inactive | 
NC(N)=NC(N)=Nc1ccc(S(=O)(=O)O)cc1 |  | 10.1% [at 11.4 µM] (inactive)
COc1ccccc1-c1ccc2ncnc(Nc3ccccc3)c2c1 | 5.01 µM (active) | 
COc1ccc(-n2cnnc2)cc1 |  | -18.6% (inactive)
COc1ccccc1CNCCCCCCNCCCCCCCCNCCCCCCNCc1ccccc1OC | inactive | 
CCN1C(=O)[C@H]2[C@H]3[C@H](O)[C@H](O)C/C(=N/OC[C@@H](O)[C@H]4O[C@H]5OC(C)(C)O[C@H]5[C@@H]4O)[C@@H]3CC[C@@H]2C1=O |  | 15% [at 11.4 µM] (inactive)
Cc1cccc(CNc2nc(-c3ccoc3)nc3ccccc23)c1 | 7.94 µM (active) | 
C=CCn1c(SCC(=O)N2CC(=O)Nc3ccccc32)nc2scc(-c3ccccc3)c2c1=O | 7.94 µM (active) | 
O=C(c1ccncc1)N1CCC2(CCN(Cc3ccncc3)CC2)CC1 |  | -43.2% (inactive)
O=S(Cc1cc(Oc2ccccc2)nc(-c2ccccc2)n1)c1ccccc1 (stereo not given) | 2.82 µM (active) | 
Cc1ccc(-n2c(=O)[nH]cc(C(=O)N3CCc4ccccc43)c2=O)cc1 |  | -9.61% (inactive)
CSc1nnc(-c2ccc(Cl)cc2Cl)o1 | 25.1 µM (active) | 
O=C1CCCC=C1[C@H](CCc1ccccc1)OC(=O)c1ccc(Br)cc1 | 1.58 µM (active) | 
CN(C)C(=O)c1ccc(-c2nc(Nc3ccc(F)cc3)c3ccccc3n2)cc1 | 31.6 µM (active) | 
Cc1ccccc1Cn1nc(C)c(NC(=O)c2sc3ccccc3c2Cl)c1C | 14.1 µM (active) | 
O=C(/C=C/c1ccc(Br)cc1)NC1CCCCCC1 |  | -28.3% (inactive)
COC(=O)[C@@]1(Cc2ccccc2)[C@H]2c3cc(C(=O)N4CCCC4)n(Cc4cc(F)cc5c4OCOC5)c3C[C@H]2CN1C(=O)c1ccccc1 | 0.251 µM (active) | 
COc1ccc(N2CCN(C(=S)Nc3cccc(C)c3)CC2)cc1 |  | -9.17% (inactive)
COC(=O)c1cc(C(=O)c2ccc(Cl)cc2Cl)cn1C | 5.62 µM (active) | 
O=C(CCC(=O)OCc1ccc(C(=O)Oc2ccccc2)cc1)Nc1cccc2ccccc12 | 11.2 µM (active) | 
O=C(/C=C/c1ccc2ccccc2c1)c1ccoc1 | 2 µM (active) | 
COc1ccc(-n2nnnc2-c2cn(C)nc2C(F)(F)F)cc1 | 2.24 µM (active) | 
CCCn1nc2cc(C(=O)NCCc3ccc(C)cc3)ccc2c1OCC | 25.1 µM (active) | 
Nc1ncnc2c1c(-c1ccc(Oc3ccccc3)cc1)cn2C1CCCC1 | 25.1 µM (active) | 

SMILES | AC50 | activity, negative = inhibition
Cn1c(=O)c2[nH]cnc2n(C)c1=O |  | -6.84% [at 25.6 µM] (inactive)
Cc1cccc(NC(NC(=O)c2cccnc2)C(Cl)(Cl)Cl)c1 (stereo not given) | 2.82 µM (active) | 
COc1ccc2cc3[n+](cc2c1OC)CCc1cc2c(cc1-3)OCO2 |  | -19.4% [at 25.6 µM] (inactive)
Cc1ccccc1N1CCN(S(=O)(=O)C[C@@]23CC[C@H](C[C@H]2NC(=O)[C@@H](N)CCS(C)(=O)=O)C3(C)C)CC1 |  | -31.2% (inactive)
OCCN1CCN(C(=S)c2ccc(Br)cc2)CC1 | 4.47 µM (active) | 
O=C(O)CC/C=C\CC[C@H]1[C@@H](N2CCCCC2)[C@@H](O)C[C@@H]1OCc1ccc(-c2ccccc2)cc1 |  | 12.9% (inactive)
CCC(C(=O)Nc1cccc(C(F)(F)F)c1)c1ccccc1 (stereo not given) |  | -24.6% (inactive)
CC(C)NC[C@H](O)COc1cccc2ccccc12 |  | 0.306% (inactive)
O=C(Oc1ccccc1)N1CCC2(CCCN(c3ccccn3)C2)CC1 | 7.94 µM (active) | 
COc1ccc(NC(=O)CCNS(=O)(=O)c2ccc3c(c2)c(=O)n(C)c(=O)n3C)cc1 |  | 72.2% (inactive)
COc1cccc(N2CCN(C(=S)Nc3cccc(C)c3)CC2)c1 | 7.94 µM (active) | 
COc1ccc2nc(SCC(=O)NN)cc(C)c2c1 | inactive | 
CCCCOc1ccccc1N | 14.1 µM (active) | 
Cc1ccccc1-c1nccc(NCc2cccnc2)n1 | 5.01 µM (active) | 
COCCn1c(=O)c(-c2ccc(F)c(F)c2)nc2cncnc21 |  | -37% (inactive)
COc1ccc(Nc2ncc(C(=O)N3CCN(Cc4ccccc4)CC3)c3ccccc23)cc1 | 2 µM (active) | 
COc1ccc2[nH]cc(CCNc3ncnc4ccc(-c5ccc6c(c5)OCO6)cc34)c2c1 | 1.58 µM (active) | 
C/C(CCN1CCc2nc(-c3ccccc3)c(-c3ccccc3)cc2C1)=N\O[C@@H](C)CN1CCCc2nc(C)c(C)cc21 |  | -28.4% [at 11.4 µM] (inactive)
CN1CCN(c2ncc3nc(-c4ccc(Cl)cc4)c(=O)n(C4CC4)c3n2)CC1 |  | -9.47% (inactive)
CC(=O)N1N=C(c2cccc([N+](=O)[O-])c2)OC1c1ccccc1Cl (stereo not given) | 2.82 µM (active) | 
COCC(=O)N1CCC2(CCCN(c3ccncc3)C2)CC1 |  | -23.3% (inactive)
Cn1c(=O)c(-c2ccccc2)nc2cncnc21 |  | -11.3% (inactive)
Cc1ccc2cc3cc(C(=O)N4CCCCC4C)oc3nc2c1 (stereo not given) | 14.1 µM (active) | 
N#Cc1c(-c2ccccc2)no[n+]1[O-] |  | -4.21% (inactive)
Cc1ccc(C)c(Cn2c(C(=O)OC(C)C)cc3c2ccn3C)c1 | 1.78 µM (active) | 

SMILES | AC50 | activity, negative = inhibition
Cc1ccccc1-c1cc(N(C)Cc2ccco2)ncn1 | 6.31 µM (active) | 
CNc1nc(-c2cccc(NS(C)(=O)=O)c2)nc2ccccc12 |  | -23.8% (inactive)
CC(=O)N1CCC2(CCCN(c3ccccc3)C2)CC1 | 25.1 µM (active) | 
Cc1ccc2c(c1)nnn2C1CCN(CC(=O)N2c3ccccc3CC2C)CC1 (stereo not given) | 10 µM (active) | 
Nc1cc(-c2ccncc2)c[nH]c1=O | 5.01 µM (active) | 
CO[C@H]1COC(=O)C/C=C\[C@@H](C)COC(=O)[C@H]2CCCN2C(=O)C/C=C\[C@H]1C |  | -21.9% [at 11.4 µM] (inactive)
COc1cc(OC)c(C2C(C(=O)Nc3ccc(C)cc3C)=C(C)Nc3ncnn32)cc1OC (stereo not given) |  | -25.1% (inactive)
CCc1ccc(N(C(=O)c2csnn2)C(C(=O)NCc2ccccc2)c2ccco2)cc1 (stereo not given) | 3.16 µM (active) | 
N[C@H](CCC(=O)NCC(=O)O)C(=O)O |  | -14.1% (inactive)
O=C1C2=C(Nc3cc([N+](=O)[O-])ccc3N2)O[C@@H]1c1ccc([C@H]2OC3=C(Nc4ccc([N+](=O)[O-])cc4N3)C2=O)cc1 |  | -18.1% [at 11.4 µM] (inactive)
Cn1cc(/C=C2/SC(=O)N(CC(=O)Nc3ccc4c(c3)OCO4)C2=O)c2ccccc21 | 0.794 µM (active) | 
COc1ccc2nc(SCC(=O)Nc3ccc4c(c3)OCCO4)[nH]c2c1 | 10 µM (active) | 
COc1ccc(CCN(C(=O)C(F)(F)F)C(C(=O)NC2CCCC2)c2cccs2)cc1 (stereo not given) | 2 µM (active) | 
Cc1ccc(CSc2nc3c(c(SCC(=O)O)n2)CCCC3)cc1 |  | -21.9% (inactive)
CN1CCN(c2ncc3nc(CCc4ccccc4)c(=O)n(C)c3n2)CC1 |  | -32% (inactive)
CCOC(=O)CSc1n[nH]c(NC(=O)c2cccc(C)c2)n1 | 5.01 µM (active) | 
CC(=O)N[C@@H](CC(=O)O)C(=O)O |  | 26.4% [at 25.6 µM] (inactive)
Cc1ccc(OCCNC(=O)c2cncc(Br)c2)cc1C | 6.31 µM (active) | 
CC(C)n1nnnc1SCC(=O)c1ccc2c(c1)OCCO2 | 10 µM (active) | 
N#CCSc1nc2cc(C(=O)N3CCCC3)ccc2c(=O)n1Cc1ccccc1 | 11.2 µM (active) | 
COc1ccc(OC)c(-c2cc(C(=O)O)c3cc4ccccc4cc3n2)c1 |  | 2.46% [at 11.4 µM] (inactive)
COc1ccc(-c2noc(CCCC(=O)NCCc3ccccc3)n2)cc1OC | 7.08 µM (active) | 
CCc1n[nH]c(=S)n1/N=C/c1ccc2c(c1)OCO2 |  | -11.1% (inactive)
C[C@@]1(C(NC(=O)c2cccs2)c2ccc(-c3ccccc3)cc2)C[C@H]1C1CCCCC1 (stereo not given in full) |  | -40.8% (inactive)
CC(C)(N=NC(C)(C)C(=N)N)C(=N)N |  | 41.9% [at 11.4 µM] (inactive)

SMILES | AC50 | activity, negative = inhibition
CCN(CC)C(=O)CSc1nc(O)cc(=O)n1CC |  | -28.8% (inactive)
O=C(CSc1nnc(-c2ccccn2)n1Cc1ccco1)Nc1ccc2c(c1)OCO2 | 6.31 µM (active) | 
CC(=O)Nc1ccc(S(=O)(=O)NC(CC(=O)NCCCN2CCOCC2)C(C)C)cc1 (stereo not given) |  | -6.43% (inactive)
O=C(O)c1cc(=O)c2c(OCC(O)COc3cccc4oc(C(=O)O)cc(=O)c34)cccc2o1 |  | -4.86% [at 25.6 µM] (inactive)
COc1cc(/C=N/NC(=O)c2cccs2)ccc1OCc1ccccc1 | 1.41 µM (active) | 
C=CCOc1ccccc1OC[C@H](O)CNC(C)C |  | -20% [at 25.6 µM] (inactive)
O=C(Oc1ccccc1)N1CCC2(CC1)CN(c1ccncc1)C2 | 7.94 µM (active) | 
CC1(C)O[C@@H]2O[C@H]([C@@H]3COC(C)(C)O3)[C@H](N)[C@H]2O1 |  | 14.5% [at 11.4 µM] (inactive)
Cc1nn(Cc2ccc([N+](=O)[O-])cc2)c(=O)n1-c1cccc(F)c1 | 11.2 µM (active) | 
CO[C@H]1COC(=O)[C@@H](C)COC(=O)[C@@H](Cc2ccccc2)NC(=O)C/C=C\[C@H]1C |  | 10.6% [at 11.4 µM] (inactive)
COCCn1c(=O)c(-c2ccc(Cl)cc2)nc2cnc(N(C)C)nc21 |  | 6.88% (inactive)
Cn1nc(C(F)(F)F)c(C(=O)Nc2ccc(F)cc2F)c1Sc1ccc(C(F)(F)F)cc1 | 0.631 µM (active) | 
CC(=O)Nc1ccc(S(=O)(=O)N2CCN(c3nc(NC4CCCC4)c4ccccc4n3)CC2)cc1 | 7.08 µM (active) | 
C#C[C@@]1(O)CC[C@@H]2[C@@H]3CCC4=C(CCC(=O)C4)[C@H]3CC[C@]21C | 0.0631 µM (active) | 
CN1CCc2c(c3c(n2C)CCN(C)[C@H]3c2ccccc2F)[C@@H]1c1ccccc1F |  | -14.2% (inactive)
CCOc1ccc(OCc2ccc(C(=O)N3CCc4ccccc4C3)o2)cc1 | 5.62 µM (active) | 
O=S(=O)(c1ccccc1)N1CCC[C@@]2(CCN(C(c3ccccc3)c3ccccc3)C2)C1 |  | -11.9% (inactive)
COc1ccc2c3c([nH]c2c1)[C@@H]1C[C@@H]2[C@@H](C[C@H](O)[C@H](OC)[C@H]2C(=O)O)CN1CC3 |  | -43.7% [at 25.6 µM] (inactive)
Cc1nc2c(O)cccc2c(=O)[nH]1 | 0.398 µM (active) | 
CN(C)c1ncc2nc(-c3cccs3)c(=O)n(-c3ccccc3)c2n1 |  | -10.1% (inactive)
O=C(Nc1cccc(F)c1)N1CC[C@@]2(CCCNC2)C1 |  | -4.59% (inactive)
COc1cccc(Nc2ncc3nc(-c4cccs4)c(=O)n(CCC#N)c3n2)c1 |  | 8.8% (inactive)
CNc1cnn(-c2ccccc2)c(=O)c1Cl |  | -9.49% (inactive)
C[C@@H](C(=O)Nc1ccc2ccccc2c1)[C@H]1C[C@]1(C)[C@H](NP(=O)(c1ccccc1)c1ccccc1)c1ccccc1 | 10 µM (active) | 
CCC(=O)c1ccc(OCc2ccc(C(=O)OC)cc2)c(OC)c1 | 3.16 µM (active) | 
